Source: PubChem (several laboratories)
Plk1 PBD FP: Plk1 polo box domain binding inhibitors, primary screen, biochemical, fluorescence polarization; Serine/threonine-protein kinase PLK1 (Homo sapiens), P53350; Plk1 PBD phosphopeptide binding; inhibition, %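 (tested at about 20 µM)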; actives 0.13% (n = 97,000); AID 693, 2007; in the data active = inhibition above about 34%, passing the limit was not always enough
PTPN22 inh 2: PTPN22 phosphatase inhibitors, primary screen, biochemical, DiFMUP fluorescence, 2 µM. Tyrosine-protein phosphatase non-receptor type 22 (Homo sapiens), Q9Y2R2. recombinant LYP catalytic domain. inhibition, % at 2 µM. actives 0.21% (n = 96,000);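 active = inhibition at 2 µM at or above a set limit, the screen mean plus 3 SD, cut at about 24% in these data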
PLK1 inh: human PLK1 kinase inhibitors, primary screen, biochemical, TR-FRET; Serine/threonine-protein kinase PLK1 (Homo sapiens), P53350; recombinant PLK1 kinase, TR-FRET peptide phosphorylation; inhibition, % at 10 µM; actives 0.53% (n = 97,000);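 active = inhibition of 50% or more in the single-concentration screen; inactive = inhibition below 50%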
PTPN22 act: LYP phosphatase activators, primary screen, biochemical, DiFMUP fluorescence, 2 µM; Tyrosine-protein phosphatase non-receptor type 22 (Homo sapiens), Q9Y2R2; recombinant LYP; 0 = plate median, 100 = signal doubled; activation, % at 2 µM; actives 0.11% (n = 96,000);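 active = activation at 2 µM above a set limit, the mean plus 5 SD, cut at about 37% in these data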
Pyk2 oligo antag: antagonists of Pyk2 self-association, primary screen, Q293 cells, FERM NanoBiT luminescence, HTS. Protein-tyrosine kinase 2-beta (Homo sapiens), Q14289. hits give low values. z-score (the deposit names both 25 µM and 10 µM). actives 0.83% (n = 99,000). AID 1347419, 2020;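 active = Z-score of -3 or lower, scaled per plate to the spread of control and sample wells; inactive = z-score above -3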;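 note: negative z-score means lost luminescence so less FERM oligomerization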
A number is an active result; – = inactive; · = no result shown. Only some compounds are listed: those with a hit (about 1.7% of all), similar ones and a draw of the others.

SMILES	Plk1 PBD FP	PTPN22 inh 2	PLK1 inh	PTPN22 act	Pyk2 oligo antag
COc1ccc(Oc2nc(C)cc(C)c2C#N)cc1	–	–	–	–	–
O=C1NC(c2ccccc2)=C(c2nc3ccccc3s2)C(c2ccc(F)cc2)N1 (stereo not given)	–	–	–	–	-3.2
COc1ccc(C2NC(=O)NC(c3ccccc3)=C2c2nc3ccccc3s2)cc1 (stereo not given)	–	–	–	–	–
O=C(c1cc(=O)[nH]c2ccccc12)N1CCN(S(=O)(=O)c2ccc3ccccc3c2)CC1	–	–	–	–	-3.3
O=C(Nc1cnn(Cc2c(Cl)cccc2Cl)c1)C(c1ccccc1)c1ccccc1	–	–	–	–	–
COc1cccc(N2CC(C(=O)Nc3ccc(C(=O)OC(C)C)cc3)CC2=O)c1 (stereo not given)	–	–	–	–	–
CCc1nc2n[nH]c(N)c2c2c1CCCC2	–	–	–	–	–
Cc1ccc(S(=O)(=O)N2CCOCC2)cc1NC(=O)c1cc2c(s1)CCC2	–	–	–	–	–
Cc1nn(-c2ccccc2)c(Cl)c1/C=N/Nc1ccc(S(=O)(=O)Nc2ccccc2C(=O)O)cc1[N+](=O)[O-]	–	24	–	–	–
Cc1nn(Cc2ccccc2)c(C)c1NC(=O)CSc1nc2sc3c(c2c(=O)n1C)CCC3	–	–	–	–	·
CC(C)Cc1nc2n[nH]c(N)c2c2c1CCC2	–	–	50	–	–
Cc1ccc(NC(=O)NCCN2C(=O)C3C4C=CC(C4)C3C2=O)cc1 (stereo not given)	–	·	62	·	·
CCc1ccc(/C=C/C(=O)c2c(C)cc(C)[nH]c2=O)cc1	–	–	–	–	–
CC(C)COC(=O)n1c(=O)oc2cc(S(=O)(=O)N3CCCCC3)ccc21	–	–	–	–	-3.5
COc1ccc(C2(O)CC3CCC(C2)N3c2nc(C)cc(C)c2C#N)cc1 (stereo not given)	–	–	–	–	-3
CCN1CCN(CC(=O)NC2CCCCC2)C(=O)C1=O	–	–	–	–	·
O=C(NCCN1C(=O)C2C3C=CC(C3)C2C1=O)NCc1ccccc1 (stereo not given)	–	·	54	·	·
COc1ccc(NC(=O)NCCN2C(=O)C3C4C=CC(C4)C3C2=O)cc1 (stereo not given)	–	–	–	–	·
Cc1ccc(C(CC(=O)N2CCCC2)c2ccccc2)c(O)c1C (stereo not given)	–	–	–	–	–
COc1cccc(/C=N/NC(=O)c2[nH]c(C)c(C(=O)N/N=C/c3cccc(OC)c3O)c2C)c1O	–	–	–	–	–
CC(C)Cc1nc2n[nH]c(N)c2c2c1CCCC2	–	–	69	–	–
CC(C)c1nc2n[nH]c(N)c2c2c1CCCC2	–	–	66	–	–
CN(CC(=O)NCCN1CCN(c2ccccc2)CC1)S(=O)(=O)c1ccc2c(c1)CCC(=O)N2	–	–	–	–	·
O=C(Nc1ccc2oc(-c3ccc(Cl)c(Cl)c3)nc2c1)c1ncn[nH]1	–	40	–	–	–
O=C(NCCN1C(=O)C2C3C=CC(C3)C2C1=O)Nc1ccccc1 (stereo not given)	–	·	67	·	·
SMILES	Plk1 PBD FP	PTPN22 inh 2	PLK1 inh	PTPN22 act	Pyk2 oligo antag
COc1ccc(OC)c(C(c2nnnn2C2CCCC2)N2CCN(c3ccc(F)cc3)CC2)c1 (stereo not given)	–	–	–	–	-3.2
O=C(CN1CCC(NC(=O)c2cccc(F)c2)CC1)NCc1ccccc1F	–	–	–	–	–
Cc1nc2n[nH]c(N)c2c2c1COC(C)(C)C2	·	·	·	·	–
Cc1ccccc1NC(=O)NCCN1C(=O)C2C3C=CC(C3)C2C1=O (stereo not given)	–	–	–	–	·
CCCCc1nc2n[nH]c(N)c2c2c1CCC2	–	–	–	–	–
Cc1oc(-c2cccc(Cl)c2)nc1CN1CCCC(C(=O)NC(C)c2ccc3c(c2)OCCO3)C1 (stereo not given)	–	·	56	·	·
Cc1ccc(NC(=O)c2cc3c(s2)CCC3)cc1S(=O)(=O)N1CCOCC1	–	–	–	–	-3.2
COc1cccc(/C=N/NC(=O)c2ccc(-c3ccccc3)cc2)c1O	–	28	–	–	–
CCN1CCN(CC(=O)NC2CCCC2)C(=O)C1=O	–	·	68	·	·
Cc1oc(-c2cccc(Cl)c2)nc1CN1CCCC(C(=O)NCc2ccco2)C1 (stereo not given)	–	–	–	–	–
Cc1ccccc1OCC(=O)Nc1ccccc1-c1ccccc1	·	·	–	·	·
